The entries come from a sample that favours hits as a whole.
IL-1B inflam inh – qHTS for Inhibitors of Inflammasome Signaling: IL-1-beta AlphaLISA Primary Screen | THP-1 LPS/ATP IL-1B secretion, AlphaLISA, 16 h; stronger effect = lower value | activity change, % at 57.5 µM | 360,000 compounds, 4.7% hits | AID 743279, 2014; in the data active = activity change below about -50%; inconclusive = mostly about -30% to -49%
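Secreted IL-1B measured by AlphaLISA bead assay after 16 h compound exposure of THP-1 cells; compounds (final up to 57.5 uM) added 1 h before LPS (250 ng/mL) and ATP (1.25 mM) stimulation; lower signal means less secretion.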
DT40 TDP1 CPT – qHTS for Inhibitors of human tyrosyl-DNA phosphodiesterase 1 (TDP1): qHTS in cells in presence of CPT; chicken DT40 Tdp1-/-;hTDP1 cells + 20 nM CPT, ATP luminescence, 48 h; Potency, µM (top dose mostly 46.2 µM), for the others: at the top dose activity change, negative = growth inhibition, actives largely listed as inhibitors; 420,000 compounds, 12% hits; AID 686979, 2013; also: potency is read from the fitted curve at half-maximal effect; nearly all actives have a fitted effect of over 55% in size
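Chicken DT40 Tdp1-/- cells stably complemented with human TDP1 were seeded at 400 cells/well in medium containing 20 nM camptothecin, exposed to pin-transferred compounds, and grown at 37 °C for at least 48 hr. Viability was read as ATP luminescence.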
HT1080-NT tox – qHTS for induction of synthetic lethality in tumor cells producing 2HG: qHTS for the HT-1080-NT fibrosarcoma cell line; 360,000 compounds, 1.6% hits; HT-1080-NT fibrosarcoma viability, CellTiter-Glo ATP luminescence, 48 h; Potency, µM (highest dose often 46.1 µM), for the others: top-dose activity, negative = less viability, usual class: cytotoxic;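 also: NT is the 2HG producing partner of a matched IDH1 knockdown line; potency is read from the fitted curve at half-maximal effect; 0% = DMSO-treated cells and -100% = media-only wells without cells; nearly all actives have a fitted effect of over 55% in size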
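Viability of the 2HG-overproducing fibrosarcoma line after 48 hours of compound exposure at 37 degrees C was determined by luminescence with CellTiter-Glo, and concentration-effect curves were then fitted and categorized.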
ALOX12 inh – Primary qHTS assay for inhibitors of human arachidonate 12S-lipoxygenase (ALOX12): Round 2; Polyunsaturated fatty acid lipoxygenase ALOX12 (Homo sapiens), P18054; purified 12hLO, xylenol orange hydroperoxide absorbance; Potency, µM (series often up to 108 µM), for inactives: at the highest dose activity change, negative = inhibition, actives largely listed as inhibitors; 580,000 compounds, 1.1% hits; AID 1671190, 2021; also: potency is read from the fitted curve at half-maximal effect
Target sequence (P18054 whole entry, looked up): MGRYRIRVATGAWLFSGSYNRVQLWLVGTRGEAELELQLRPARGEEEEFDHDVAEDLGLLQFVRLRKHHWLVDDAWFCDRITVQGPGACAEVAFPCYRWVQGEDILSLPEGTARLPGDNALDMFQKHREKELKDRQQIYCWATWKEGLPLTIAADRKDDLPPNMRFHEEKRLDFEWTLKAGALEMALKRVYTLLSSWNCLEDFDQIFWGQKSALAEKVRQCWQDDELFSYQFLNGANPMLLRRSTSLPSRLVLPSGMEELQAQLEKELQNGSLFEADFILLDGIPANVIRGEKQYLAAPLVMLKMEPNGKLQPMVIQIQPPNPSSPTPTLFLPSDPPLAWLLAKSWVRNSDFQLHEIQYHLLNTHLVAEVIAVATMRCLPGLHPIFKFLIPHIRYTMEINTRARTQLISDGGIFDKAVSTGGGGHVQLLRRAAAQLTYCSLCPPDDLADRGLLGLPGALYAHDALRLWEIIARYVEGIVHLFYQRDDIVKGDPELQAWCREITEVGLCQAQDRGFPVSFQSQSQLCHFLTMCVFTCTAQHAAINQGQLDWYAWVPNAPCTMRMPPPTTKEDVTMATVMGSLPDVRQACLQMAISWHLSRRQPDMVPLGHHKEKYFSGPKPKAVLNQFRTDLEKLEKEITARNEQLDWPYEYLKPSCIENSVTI
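Purified human 12hLO (150 nM final) in 25 mM Hepes, 0.01% Triton X-100, pH 7.0 was preincubated 15 min at room temperature with compound. Then 40 uM arachidonic acid was added, 30 min. Hydroperoxide was read by Fe-XO absorbance ratio 573/405 nm.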
TDP1 cell noCPT – qHTS for Inhibitors of human tyrosyl-DNA phosphodiesterase 1 (TDP1): qHTS in cells in absence of CPT | DT40 Tdp1-/- hTDP1 cells, no CPT, ATP luminescence, 48 h | AID 686978, 2013 | Potency, µM (series often up to 46.2 µM), for the others: at the highest dose activity change, negative = growth inhibition, usual class: inhibitors | 420,000 compounds, 15% hits; also: potency is read from the fitted curve at half-maximal effect; nearly all actives have a fitted effect of over 55% in size
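A cellular qHTS used chicken DT40 cells lacking endogenous Tdp1 but carrying stably transfected human TDP1. Compounds were applied without camptothecin, and cell growth kinetics were judged by ATP-dependent luminescence after ≥48 hr.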
HT1080 IDH1KD tx – qHTS for induction of synthetic lethality in tumor cells producing 2HG: qHTS for the HT-1080-IDH1KD cell line; HT-1080 IDH1 knockdown viability, ATP luminescence, 48 h; Potency, µM (highest dose often 46.1 µM), inactives show at the top dose activity, negative = toxicity, most hits filed as cytotoxic; 360,000 compounds, 2% hits; AID 686971, 2013;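 also: potency is read from the fitted curve at half-maximal effect; 0% = DMSO wells and -100% = cell-free medium wells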
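Assay cells: HT-1080 with IDH1 knockdown, 750 per well, RPMI/5% FBS. Exposure: 48 h at 37 °C following 2 h pre-incubation. Read: CellTiter-Glo luminescence; fitted concentration-response, curve class assigned.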
Active calls of the source: *; i = inactive; ? = inconclusive; / = no result shown; [ ] = dose if it differs, or a comment. Unless noted, calls follow the shape of the dose curve; as a rule, active = well fitted curve in the direction sought with a large enough effect; inconclusive = small, poorly fitted or top-dose-only effect, or another doubt; inactive = no such curve, though single readings can be large; an effect the other way counts as inactive or inconclusive. Unless noted, % is scaled to controls: 0 for no effect and ±100 for the full control effect.

SMILES	IL-1B inflam inh	DT40 TDP1 CPT	HT1080-NT tox	ALOX12 inh	TDP1 cell noCPT	HT1080 IDH1KD tx
O=C1CCC(C(=O)OCC(=O)N2N=C3/C(=C\c4ccccc4)CCCC3C2c2ccccc2)N1 (configuration not stated)	7.5	?	-7.5%	?	20.6µM*	-12.9%
FC(F)(F)C1=Nc2cccc3cccc(c23)N1	-15.8	4.11µM*	-2.3%	?	4.61µM*	-1.3%
CCOC(=O)c1ccc(N2C(=O)C3CC=CCC3C2=O)cc1 (configuration not stated)	8.9	0.2%	1.6%	-2.7%	-4.3%	8.7%
Fc1ccc(C(NCCc2ccc(Cl)cc2)c2nnc(-c3ccccc3)o2)c(Cl)c1 (configuration not stated)	/	?	/	-12.7%	?	/
CN1C[C@@H](NS(=O)(=O)c2ccc(C#N)cc2)C[C@H]1c1nc(-c2ccncc2)no1	/	/	/	-9.1%[176 µM]	/	/
COc1cccc(-c2nc(-c3ccccc3)nc(N3CCN(C)CC3)c2C#N)c1	-61.3*	?	?	?	?	?
O=C(N/N=C/c1c[nH]c2ccccc12)c1cc(Br)ccc1O	24.2	-19.0%	?	20.0%	5.7%	-28.9%
Cc1cccc2c(C(=O)NC3CC3)cc(-c3cccnc3)nc12	/	/	/	10.7%	/	/
O=C1Cc2c(-c3cccc4ccccc34)n[nH]c2CN1Cc1ccccc1	/	/	/	19.9%[176 µM]	/	/
Cc1ccc(-c2cc(C(=O)Nc3nncs3)c3ccccc3n2)cc1	/	/	/	-14.6%	/	/
O=C1[C@@H]2C[C@@H](CN2CC2CC2)Oc2ccccc2N1Cc1ccc(OC(F)(F)F)cc1	/	/	/	80.0%[176 µM]	/	/
COc1ccc(CNc2cccc3[nH]c(C(F)(F)F)nc23)cc1	-70.9*	?	?	5.4%	?	?
Cn1c(=O)cc(SCC(=O)NCc2ccc(F)cc2)c2cc(Cl)ccc21	/	7.31µM*	/	-21.2%	13µM*	/
C=CCn1nc(C)c(CN2CCC(Oc3ccccc3OC)(C(=O)O)CC2)c1C	/	/	/	-6.3%	/	/
Clc1cc(Br)ccc1OCCOCCN1CCCC1	-90.7*	?	-0.2%	?	?	-13.8%
CC(C)(C)Cn1nc(-c2ccc(Cl)cc2)c2c(N)ncnc21	/	8.41µM*	/	198.2%	?	/
Cc1cc(C)c2c(c1)cc(C)c1nnc(SCC(=O)Nc3ccc(S(=O)(=O)N4CCCCC4)cc3)n12	0.7	?	-8.2%	-17.9%	20.6µM*	-16.5%
CCOC(=O)c1ccc(N2C(=O)C=CC2=O)cc1	-89.5*	0.82µM*	?	/	1.03µM*	-11.8%
O=c1c2cn[nH]c2nc(SCc2ccccc2F)n1-c1ccc(Br)cc1	-149.1*	?	-0.3%	-9.5%	?	18.4µM*
Cc1ccc(-c2csc(=Nc3ccccc3)n2CCCO)cc1	/	16.4µM*	/	44.7µM*	10.3µM*	/
COc1ccc(CN2C(=O)N(c3ccccc3)C(=O)C2c2ccccc2)cc1COc1ccc(NC(C)=O)cc1 (configuration not stated)	/	10µM*	0.2%	/	8.91µM*	7.4%
Cn1c(-c2cccs2)[n+](C)c2ccccc21	7.1	?	-3.5%	0.0%	18.4µM*	?
CC(OC(=O)c1cc(=O)[nH]c2ccccc12)C(=O)NC1(C#N)CCCCC1 (configuration not stated)	/	/	/	-8.4%	/	/
COc1ccc(S(=O)(=O)N2CCCCC2)cc1NC(=O)c1ccc(C)cc1	-1.1	6.1%	0.9%	347.3%	13.5%	8.1%
O=C(Nc1c(C(=O)Nc2ccccc2)cnn1-c1ccccc1)c1ccco1	12.2	-2.7%	0.0%	4.6%	-20.5%	-3.4%
SMILES	IL-1B inflam inh	DT40 TDP1 CPT	HT1080-NT tox	ALOX12 inh	TDP1 cell noCPT	HT1080 IDH1KD tx
CC(=O)NC(C)c1cc(F)c2cccnc2c1O (configuration not stated)	/	/	/	-8.1%	/	/
CCn1c(Cn2nnc(-c3ccccc3)n2)nnc1SCc1ccc(Cl)c(Cl)c1	-0.7	20.6µM*	?	-21.7%	23.1µM*	?
COc1ccc(C(c2c(C)[nH]n(C(N)=S)c2=O)C(C#N)C#N)cc1 (configuration not stated)	-27.6	23.1µM*	20.8%	?	?	8.0%
CN(C)c1nc(-c2ccncc2)nc2c1CCN(C(=O)c1[nH]ncc1Cl)C2	/	/	/	33.4%	/	/
CCOc1ccccc1C1NC(=O)N(CC(=O)Nc2cccc(F)c2)C2=C1C(=O)OC2 (configuration not stated)	/	/	/	5.5%	/	/
COc1ccccc1OCC(=O)N/N=C/c1cccc2cccnc12	i	?	-4.2%	?	20.6µM*	-14.3%
C=CC[n+]1c(-c2ccc(Cl)cc2Cl)csc1Nc1ccc(NC(C)=O)cc1	-80.2*	?	?	?	20.6µM*	18.4µM*
N#C/C(=C\c1ccccn1)c1ccccn1	-94.2*	23.1µM*	-15.2%	?	14.6µM*	-18.3%
COc1ccccc1OC(C)C(=O)c1ccc(Cl)cc1 (configuration not stated)	/	/	/	-1.2%	/	/
COc1cc(/C=N/n2cc(-c3ccccc3)[nH]c2=S)cc(OC)c1O	60.0	?	?	12.6µM*	?	10.9%
CCC(=O)N1CCN(c2ccccc2NC(=O)COc2cc(C)ccc2C(C)C)CC1	-94.6*	16.4µM*	?	16.8%	23.1µM*	?
COC(=O)c1c(NC(=O)c2ccncc2)sc(C(=O)Nc2ccccc2)c1C	/	/	/	-6.1%	/	/
O=C(C1CCCN(C2CCN(Cc3ccc4c(c3)OCO4)CC2)C1)N1CCOCC1 (configuration not stated)	/	/	/	30.0%	/	/

High-throughput results from PubChem BioAssay.
